Data on 40 molecules can be found in PubChem BioAssay (NCI).

Compounds without any hit were thinned out: in the full panel of roughly 79,000, 15% have a hit. The source made the active and inactive calls. Cut-off read from the data, not from the text of the source: active = growth inhibition above about 70%; inactive = the rest.

The assay is described as follows: NCI Yeast Anticancer Drug Screen. Data for the rad50 strain (AID 155).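 Note: 0% = growth of vehicle-only cultures of the same strain.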 Conditions: S. cerevisiae rad50 strain growth inhibition; at 50.0 µM; stronger effect = higher value. On the procedure: Growth inhibition of yeast strains with defined genetic alterations is measured as a screen for potential anti-cancer activity. Selected strains with alterations in DNA damage repair or cell cycle control were exposed to compounds and growth inhibition was measured relative to vehicle treated controls. The strain used in this assay is rad50
Turning to `CCOc1c(N=Nc2ccccc2Cl)c(C)nn1C(N)=S`, the growth inhibition was -14.2% (inactive).
With `CCOc1c(N2CCOCC2)c(=O)c1=O` the figure was 11.6% (inactive); with `Cc1ccc(S(=O)(=O)N/N=C2\C3CC4CC(C3)C2C4)cc1` (stereo not given), -21% (inactive).
For `CS(=O)(=O)OCC1COCC1COS(C)(=O)=O` (stereo not given), the growth inhibition is 26.8% (inactive).
`CCCCC1=CC1(C#N)[N+](=O)[O-]` (stereo not given): the growth inhibition was 33.4% (inactive).
In the case of `O=C(NN1C(=O)CSC1c1ccc(F)cc1)c1ccncc1` (stereo not given), the growth inhibition was -4.2% (inactive).
With `CC(C)(C)NC(=O)NCCCl` the figure was 1% (inactive); with `Cc1cn(C(=O)NC23CC4CC(CC(C4)C2)C3)c(=O)[nH]c1=O`, 14.8% (inactive).
Consider `CC(=O)Nc1cc(C)c(C)cc1[N+](=O)[O-]`, for which the growth inhibition was -2.5% (inactive).
The value for `COc1ccc(-c2cc(-c3ccccc3)c(C#N)c(=O)n2C2OC(CO)C(O)C(O)C2O)cc1` (stereo not given) was -8.2% (inactive).
Consider `CCC(CC)(C1CCC(=O)CC1)C1CCC(=O)CC1`, for which the growth inhibition is 45.9% (inactive).
With `COc1ccccc1C(C)C`, the growth inhibition is -11.1% (inactive).
For `S=C(Sc1nc2ccccc2[nH]1)Sc1nc2ccccc2[nH]1`, the growth inhibition was 16.9% (inactive).
With `O=C1NCCS(=O)(=O)N2CCC[C@@H]12` the figure was 54.4% (inactive); with `C=CCN1C(SC)=NC(=O)C1(c1ccccc1)c1ccccc1`, 14.8% (inactive); with `COC(=O)c1ccc(CSc2ccc(N)cc2)cc1`, 53.1% (inactive).
`Nc1nc(Cl)cc(NCCCNc2cc(Cl)nc(N)n2)n1`: the growth inhibition is -1.55% (inactive).
On to `CCN(CC)CCCCCOC(=O)c1cccc(N)c1`, for which the growth inhibition is -5.8% (inactive).
Turning to `CC(=O)OCC1OC(n2c3c(c(-c4ccc(Cl)cc4)c(C#N)c2=S)C(=O)CC(C)(C)C3)C(OC(C)=O)C(OC(C)=O)C1OC(C)=O` (stereo not given), the growth inhibition is 16.1% (inactive).
In the case of `OC1CCCCC12CC2` (stereo not given), the growth inhibition was 3.85% (inactive).
For the molecule `O=S1(=O)C(Cl)=C(O)c2ccccc21`, the growth inhibition is 13.4% (inactive).
The value for `CCCCOC(=O)C1CC2CC1C1OC21` (stereo not given) was -67.6% (inactive).
`O=C(NCCCCCCNC(=O)Oc1ccccc1F)Oc1ccccc1F`: the growth inhibition was -13.6% (inactive).
As for `CCOC(=O)/C(=C/c1cc(OC)ccc1OC)P(=O)(OCC)OCC`, the growth inhibition was 6.05% (inactive).
With `O=[N+]([O-])c1ccc(/C=C(/c2ccc([N+](=O)[O-])o2)S(=O)(=O)c2ccccc2)o1`, the growth inhibition was 86% (active).
With `O=C1C(=Cc2ccc(Cl)c(Cl)c2)C([O-])=C([P+](c2ccccc2)(c2ccccc2)c2ccccc2)C([O-])=C1[P+](c1ccccc1)(c1ccccc1)c1ccccc1`, the growth inhibition was -4.6% (inactive).
For `CNc1nc(Cl)cc2nc(Cl)cn12`, the growth inhibition was -2.15% (inactive).
With `CCOC(=O)c1cnc2ccc(OC)cc2c1`, the growth inhibition is 0.7% (inactive).
Turning to `O=C1CSC(c2cccc([N+](=O)[O-])c2)N1c1ccc(-n2c(-c3ccccc3)nc3ccccc3c2=O)cc1` (stereo not given), the growth inhibition is -10.8% (inactive).
Take `O=C(CC(=O)N(C(=O)c1ccccc1)c1ccc(Cl)cc1)N/N=C\c1ccccc1O`: the growth inhibition was 1.35% (inactive).
Consider `Brc1ccc2oc3ccccc3c2c1`, for which the growth inhibition is 24.4% (inactive).
Take `CC1=C(/C=C/C(C)=C/C=C/C(C)=C/C=C/C=C(C)/C=C/C=C(C)/C=C/C=C(C)/C=C/C=C(\C)C(=O)O)C(C)(C)CCC1`: the growth inhibition is 3.7% (inactive).
As for `C1CCC2C3CCC(O3)C2C1` (stereo not given), the growth inhibition is -4.2% (inactive).
For `Cc1nnc2sc(Cl)nn12`, the growth inhibition is 26.9% (inactive).
Turning to `Cc1ccc(S(=O)(=O)OC2CCCCCCCCCCC2=O)cc1` (stereo not given), the growth inhibition was -3.55% (inactive).
The value for `CC12CC(O)C(C=C1c1ccccc1)C2(C)C` (stereo not given) was -7.55% (inactive); that for `CC(C)CC(N)C(=O)OCN1C(=O)C2C3C=CC(C2C1=O)C1C2C(=O)N(COC(=O)C(N)CC(C)C)C(=O)C2C31` (stereo not given) was 16.1% (inactive).
`C/C(N)=C\c1nc(=O)ccs1`: the growth inhibition was 10.9% (inactive).
As for `COc1cc(/C=C(\C#N)c2ccccn2)cc(Br)c1O`, the growth inhibition is -7.35% (inactive).
With `COC(=O)c1c(-c2ccccc2)cn(C)c1C`, the growth inhibition is 16.9% (inactive).
